# Experimental data reported in PubChem BioAssay (NCI).
# This is part of a sample that, as a whole, favours compounds with a hit. Of some 83,000 tested, about 20% had one in any assay.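 In brief: 96-well plates, 48 h treatment, single concentration, percent growth endpoint.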 Unmarked numbers belong to inactive results. Activity calls are given as the source filed them. Rule for the calls: active = growth percent below 10; inactive = the rest.
# Columns and labels:
# Assay in all cases: NCI-60 one-dose screen, 48 h (100 = growth as untreated, 0 = no growth, -100 = all killed)
# NCI-H23 lung = conditions: 10 µM unless noted
# NCI-H322M lung = conditions: 10 µM unless noted
# HOP-62 NSCLC = conditions: 10 µM unless noted
# NCI-H460 lung = conditions: 10 µM unless noted
# HOP-92 NSCLC = conditions: 10 µM unless noted
# NCI-H522 lung = conditions: 10 µM unless noted
# A549/ATCC NSCLC = conditions: 10 µM unless noted
# 786-0 renal = conditions: 10 µM unless noted
# COLO 205 colon = conditions: 10 µM unless noted
# DU-145 prostate = conditions: 10 µM unless noted
# K-562 leukemia = conditions: 10 µM unless noted
# MALME-3M melanoma = conditions: 10 µM unless noted
# MDA-MB-231 breast = conditions: 10 µM unless noted
# RXF 393 renal = conditions: 10 µM unless noted
# SF-268 CNS = conditions: 10 µM unless noted
# SF-295 CNS = conditions: 10 µM unless noted
# SF-539 CNS = conditions: 10 µM unless noted
# M14 melanoma = conditions: 10 µM unless noted
# UACC-257 melanoma = conditions: 10 µM
SMILES,growth (NCI-H23 lung),growth (NCI-H322M lung),growth (HOP-62 NSCLC),growth (NCI-H460 lung),growth (HOP-92 NSCLC),growth (NCI-H522 lung),growth (A549/ATCC NSCLC),growth (786-0 renal),growth (COLO 205 colon),growth (DU-145 prostate),growth (K-562 leukemia),growth (MALME-3M melanoma),growth (MDA-MB-231 breast),growth (RXF 393 renal),growth (SF-268 CNS),growth (SF-295 CNS),growth (SF-539 CNS),growth (M14 melanoma),growth (UACC-257 melanoma)
Cc1ccc2nc(-c3c(N)n[nH]c3CCCO)[nH]c(=O)c2c1,105%,107%,92.1%,110%,82.8%,114%,103%,101%,105%,121%,102%,137%,99.5%,167%,104%,114%,96.4%,102%,–
O=C1CCCCN1CCCCC#Cc1ccccc1C#Cc1ccc([N+](=O)[O-])cc1,59%,71%,64.9%,11.5%,39.6%,56.3%,50.1%,60.6%,45.8%,71.1%,33.9%,55.7%,59.3%,23.5%,40.3%,75.9%,37.6%,59.5%,–
O=C(Nc1ccc(I)cc1)c1cc([N+](=O)[O-])ccc1O,8.5% (active),29.7%,23.8%,33.7%,-6.55% (active),-1.54% (active),44.1%,39.6%,37.1%,51.4%,18.7%,-2.87% (active),16.2%,7.47% (active),39.4%,33.7%,20.4%,31.3%,–
Cc1nc(Nc2cccnc2)sc1C(=O)/C=C/c1ccc(Cl)cc1,92.8%,32.1%,15.6%,70.6%,92%,44.7%,26.5%,12.3%,43.8%,17.6%,7.88% (active),89.7%,73.9%,16.2%,46.7%,42.8%,-14.5% (active),38.2%,73.7%
COc1cc(NC(=O)CCl)ccc(=O)c1,53.7%,86.4%,113%,77.4%,79%,17.2%,84.5%,106%,82.6%,83.5%,75.2%,87.7%,58.6%,84.7%,77.6%,80.9%,83.5%,78.6%,66%
CCOC(=O)/C=C\C(=O)NC(N)=O,102%,104%,87.8%,110%,94.5%,90.3%,77.8%,103%,115%,106%,94.4%,102%,103%,101%,106%,106%,108%,96.7%,–
O=C(Nc1cc(C(F)(F)F)cc(C(F)(F)F)c1)Nc1ccc(OCc2nnc(-c3ccc(Cl)cc3)o2)c(F)c1,-5.96% (active),19.3%,10.3%,6.63% (active),-11.9% (active),-22.8% (active),10.5%,15.1%,-84.7% (active),23.8%,16.1%,-3.82% (active),-17% (active),–,25.6%,8.71% (active),10.5%,18.6%,2.65% (active)
COc1ccc(/C=C/C(=O)c2ccc(NC(=O)CN3CCN(c4cc5c(cc4F)c(=O)c(C(=O)O)cn5C4CC4)CC3)cc2)cc1,99.6%,96.1%,98.2%,112%,90.6%,111%,96.8%,89.8%,120%,126%,104%,94.5%,96.2%,98.4%,113%,95.3%,108%,96.9%,96.5%
CCCCOc1nc2c(C)cccc2cc1C1CNC(=O)c2ccccc2N1 (configuration not stated),80%,105%,56.2%,56.2%,62.6%,44.8%,60.1%,46.2%,90.8%,86%,19%,86.1%,65.3%,78.3%,66.9%,52.5%,68.3%,54.7%,–
Nc1c(C(=O)Nc2cccc(C(F)(F)F)c2)sc2nc3c(cc12)CCCCCC3,8.82% (active),10.6%,-1.22% (active),4.27% (active),-14.2% (active),36.2%,-45.2% (active),-71.7% (active),48.5%,20.8%,17%,-20.6% (active),-12.9% (active),-49.1% (active),12.7%,2.51% (active),-86.9% (active),47.1%,7.85% (active)
Cc1ccc(S(=O)(=O)OC2COCOC2C(OS(=O)(=O)c2ccc(C)cc2)C2OCOCC2OS(=O)(=O)c2ccc(C)cc2)cc1 (configuration not stated),109%,96.3%,99.4%,110%,104%,98.3%,93.6%,–,108%,111%,100%,98.1%,–,114%,106%,104%,98.9%,112%,97.2%
C=C1C(=O)O[C@H]2[C@H]1CC/C(COC(=O)NCc1ccc(OC)cc1)=C\CC[C@@]1(C)O[C@@H]21,74.2%,84.6%,67.5%,77.7%,63.3%,-55.5% (active),69.1%,15.6%,-17.7% (active),33.5%,14%,98.3%,60.9%,15%,55.5%,96.2%,50.2%,32.9%,–
O=C(/C=C/c1ccccc1)n1c(-c2ccc(Cl)cc2)nc2ccccc21,-24.5% (active),45%,-48.8% (active),0.538% (active),-39.4% (active),-72.4% (active),-4.99% (active),-17.7% (active),-60.8% (active),11.1%,39.8%,15.9%,-26.5% (active),-65.2% (active),-11.9% (active),-52% (active),-48.4% (active),-37.3% (active),-64.4% (active)
O=C(NCCCN1CCN(CCCNC(=O)C2CCCCC2)CC1)C1CCCCC1,111%,91.9%,94.7%,101%,70.5%,95%,101%,96.5%,104%,110%,92.7%,94%,108%,119%,104%,84.5%,96.7%,98.6%,97.1%
CN(C)c1nc(N)c(N=O)c(N)n1,107%,111%,107%,110%,102%,106%,109%,106%,127%,113%,103%,118%,108%,118%,110%,127%,110%,111%,–
O=Nc1c(-c2c(O)[nH]c3ccc([N+](=O)[O-])cc23)[nH]c2ccc(O)cc12,3.19% (active),7.21% (active),-9.77% (active),-28.5% (active),-3.1% (active),-79.1% (active),10.6%,4.21% (active),65.8%,6.72% (active),20.9%,11.7%,25.4%,–,6.5% (active),20.9%,-34.1% (active),11.4%,9.29% (active)
COc1cc(NS(C)(=O)=O)ccc1Nc1c2ccc([N+](=O)[O-])cc2nc2c(C)cccc12,-0.0901% (active),39.6%,-2.67% (active),-25.4% (active),-23.8% (active),-25.8% (active),-35.8% (active),-3.37% (active),25.3%,-13.1% (active),4.57% (active),14.4%,–,10.4%,7.28% (active),-43.7% (active),-13.7% (active),22.6%,2.11% (active)
O=C(Nc1ccc(Br)c(Cl)c1)c1cc(F)ccc1O,-9.2% (active),9.4% (active),0.0415% (active),3.85% (active),-14.4% (active),0.474% (active),8.88% (active),7.91% (active),41.5%,23.5%,9.59% (active),-22.8% (active),-20% (active),-5.62% (active),19.1%,-53.1% (active),5.17% (active),-14.3% (active),-23.5% (active)
O=C(CNC(=O)c1cccc2ccccc12)Nc1ccccc1Oc1ccccc1,20.9%,41.8%,24.6%,-2.87% (active),-1.24% (active),-10.5% (active),9.48% (active),16.3%,-8.22% (active),3.85% (active),7.84% (active),71.8%,15%,31.1%,18.1%,13.6%,1.63% (active),17.2%,–
Nc1c(C(=O)c2ccc(F)cc2)sc2nc3c(cc12)CCCC3,77.9%,81.3%,91.1%,90.3%,61.3%,-2.9% (active),70.9%,85.3%,84.8%,77.9%,25.8%,31.7%,85.7%,56%,87.4%,72.6%,95.3%,71%,95%
